Screening data: PubChem BioAssay, National Center for Advancing Translational Sciences (NCATS)
This is a sample that favours compounds with a hit; in the whole collection about 10% have one here.
CtBP-E1A inh – blocks the CtBP interaction with E1A | AID 651724 | AlphaScreen GST-E1A/His-CtBP binding, 1536-well; active compounds read low | actives 0.49% (n = 340,000) | activity change, % (concentration not given with the values); in the data active = activity change below about -65%; inconclusive = mostly about -30% to -63%
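In 5 uL wells, 23 nL compound meets equimolar GST-E1A and His-CtBP (5X stock 125 nM each) for 2 h, 37 °C. Beads (5X, 50 ug/mL) then 1 h, 37 °C, dark.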
HP1b binding inh – blocks HP1-beta chromodomain binding to methylated histone tails; actives 0.56% (n = 390,000); Potency, µM (doses to about 114 µM), actives largely listed as inhibitors; P83916; AID 540317; AlphaScreen HP1-beta / biotin-H3K9me3 peptide binding; also: nearly all actives have a fitted effect of over 70% in size
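Compound inhibition of the preformed complex between 50 nM HP1-beta and 50 nM biotinylated H3K9me3 peptide was read by AlphaScreen. Buffer was PBS pH 7.4 with 0.01% Tween-20. Incubations ran 30 min at room temperature, with 10 ug/mL donor/acceptor beads.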
BAZ2B inh – blocks human BAZ2B. AlphaScreen BAZ2B-H3K14Ac peptide displacement. Potency, µM (doses to about 114 µM), hits mostly inhibitors. actives 4.4% (n = 360,000). AID 504333; also: nearly all actives have a fitted effect of over 60% in size
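BAZ2B 50 nM plus b-H3(5-23)K14Ac 50 nM, PBS pH 7.4/0.01% Tween-20, 30 min RT; compound added (max 110 uM), 30 min RT; streptavidin donor/Ni-chelate acceptor beads 10 ug/mL final, 20 min dark; AlphaScreen read.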
Six1-Eya2 inh – Six1/Eya2 interaction inhibition; AlphaScreen GST-Six1/His-Eya2 binding, biochemical; active compounds read low; activity change, % (test concentration not listed); actives 0.56% (n = 360,000); in the data active = activity change below about -65%; inconclusive = mostly about -30% to -63%
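AlphaScreen with GST-Six1 and His-Eya2 (5X mix: 250 nM and 500 nM), glutathione donor and nickel acceptor beads; buffer 50 mM Tris pH 8.0, 300 mM NaCl, 1 mM TCEP; 1 h at 37 C in the dark.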
G9a block – inhibitors of human histone lysine methyltransferase G9a | Potency, µM (doses to about 102 µM), actives largely listed as inhibitors | actives 8.8% (n = 350,000) | G9a H3K9 monomethylation, AlphaScreen, 2 h; also: nearly all actives have a fitted effect of over 75% in size
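Enzyme 20 nM + cpd, 15 min RT; add b-H3K9 pep 500 nM / SAM 20 uM; 2 h RT; anti-H3K9me1 Ab 0.5 ug/mL + SA donor / anti-rabbit acceptor beads 20 ug/mL each, 10 min; AlphaScreen read.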
JMJD2A Tudor – inhibitors of human JMJD2A Tudor domain | O75164 | AlphaScreen JMJD2A-Tudor / H3K4me3 peptide binding | Potency, µM (highest dose often 114 µM), most hits filed as inhibitors | actives 4.4% (n = 390,000) | AID 504339; also: nearly all actives have a fitted effect of over 50% in size
Of the large screens only hits and unclear results are named; the others gave an inactive call; ! = a repeat was not active. Unless noted, calls follow the shape of the dose curve; as a rule, active = well fitted inhibition curve with a large enough effect; inconclusive = small, poorly fitted or top-dose-only effect; inactive = no such curve, though single readings can be large or run the other way.

CCc1nc2sc3c(N4CCC(C)CC4)ncnc3c2c2c1CCCC2	none (no result: CtBP-E1A inh, Six1-Eya2 inh)
COC(=O)C1=C(C)NC(=O)/C1=C\c1cccs1	none
O=C(O)c1ccc(Cl)c(S(=O)(=O)Nc2ccc(S(=O)(=O)N3CCCC3)cc2)c1	none (no result: CtBP-E1A inh, BAZ2B inh, G9a block)
COc1ccccc1C(=O)Nc1ncc2c(n1)CC(c1ccco1)CC2=O (stereo unspecified)	BAZ2B inh 50.1µM, G9a block 50.1µM
CC(C)C(=O)N(c1ccc2oc(=O)sc2c1)S(=O)(=O)c1ccccc1	G9a block 3.2µM, JMJD2A Tudor inconclusive
COC/C=C/C1=CC2=CC(=O)C(C)(OC(=O)c3cnc4ccccc4n3)C(=O)C2=CN1CC(C)C (stereo unspecified)	JMJD2A Tudor inconclusive (no result: BAZ2B inh, G9a block)
Clc1ccccc1CN1CCN(/N=C/C=C\c2ccco2)CC1	HP1b binding inh 45µM, BAZ2B inh 40µM, Six1-Eya2 inh inconclusive, G9a block 35µM, JMJD2A Tudor inconclusive
CCN(Cc1ccccc1)C(=O)c1c(C)oc2ncn(C)c(=O)c12	none (no result: CtBP-E1A inh, Six1-Eya2 inh)
CCCC[C@@H]1CCCO[C@@](C(=O)NCC2CC2)(C(F)(F)F)C1	none (no result: CtBP-E1A inh, BAZ2B inh, Six1-Eya2 inh, G9a block)
CCC1CN(C(=O)N2CCC(C(=O)NCCc3ccccc3C)CC2)c2ccccc2O1 (stereo unspecified)	BAZ2B inh 79.4µM, G9a block inconclusive (no result: CtBP-E1A inh, Six1-Eya2 inh)
N#CCCn1c(=O)c(-c2ccccc2)nc2cnc(OCc3ccccc3)nc21	none (no result: CtBP-E1A inh, HP1b binding inh, BAZ2B inh, Six1-Eya2 inh, JMJD2A Tudor)
O=C(Cn1[nH]c(=O)c2ccccc2c1=O)Nc1cccc(S(=O)(=O)N2CCCCCC2)c1	BAZ2B inh inconclusive, G9a block inconclusive, JMJD2A Tudor inconclusive
COc1ccc(CCNC(=O)CN2C(=O)c3ccccc3S2(=O)=O)cc1OC	none
C(=N\NC1=NCCN1)/c1ccncc1	BAZ2B inh inconclusive, G9a block 40µM, JMJD2A Tudor inconclusive (no result: CtBP-E1A inh)
CC(=O)c1sc(NC(=O)C2CC(=O)N(Cc3ccco3)C2)nc1-c1ccccc1 (stereo unspecified)	HP1b binding inh inconclusive, BAZ2B inh inconclusive, G9a block 50µM, JMJD2A Tudor inconclusive
CCOc1cc(CNc2ccc(N3CCCC3)cc2)cc(Cl)c1OC	HP1b binding inh 20µM, BAZ2B inh 12.6µM, Six1-Eya2 inh inconclusive, G9a block 10µM, JMJD2A Tudor 11.2µM
COc1cc(/C=C(/C#N)c2nc3ccccc3[nH]2)ccc1OCC(=O)Nc1ccccc1C(C)C	BAZ2B inh 50µM
CCOC(=O)c1cc(NC(=O)c2ccccc2)c(=O)oc1C(F)(F)F	G9a block inconclusive
COc1ccc(C(=O)/C=C/c2cn(CC(O)CN3CCCCCC3)c3ccccc23)cc1OC (stereo unspecified)	BAZ2B inh 28µM, G9a block inconclusive, JMJD2A Tudor inconclusive (no result: CtBP-E1A inh, Six1-Eya2 inh)
COc1cccc(COC(=O)C2CCN(S(=O)(=O)c3ccc(C)cc3C)CC2)c1OC	none
COc1ccc(N2CCN(Cc3nc4c(c(=O)n(C)c(=O)n4C)n3CCc3ccccc3)CC2)cc1	G9a block 7.9µM
CC(/C=N/n1c(-c2cccnc2)n[nH]c1=S)=C\c1ccccc1	BAZ2B inh inconclusive, G9a block 0.891µM, JMJD2A Tudor 20µM
CN1CCN(C2=C(Cl)C(=O)N(c3cccc(Cl)c3)C2=O)CC1	G9a block inconclusive, JMJD2A Tudor 18µM
CCOC(=O)c1ccc(NC(=O)c2nc(S(=O)(=O)Cc3ccccc3)ncc2Cl)cc1	G9a block 22µM
COc1ccc(-c2nc(C)c(CCNC(=O)C(=O)Nc3ccccc3F)s2)cc1	none (no result: CtBP-E1A inh, Six1-Eya2 inh)
Cc1cn(C)c(CC(=O)N2CCN(c3ccc(F)cc3)CC2)c1C(=O)O	none (no result: CtBP-E1A inh, Six1-Eya2 inh)
COc1cc(OC)c(C=CC(=O)c2ccccc2O)c(OC)c1	HP1b binding inh 28µM, JMJD2A Tudor inconclusive (no result: BAZ2B inh, G9a block)
CCOc1ccc(-n2c(O)cc(=O)[nH]c2=O)cc1	G9a block 71µM
Cc1ccccc1Nc1nnc(SCC2CCCCO2)s1 (stereo unspecified)	G9a block inconclusive
CCc1nnc(NC(=O)CSc2nnc(CSc3nc(C)cc(C)n3)o2)s1	CtBP-E1A inh inconclusive, G9a block 40µM
Cc1cccc(C(=O)O[C@@H]2[C@H](Cc3ccccc3)NS(=O)(=O)[C@H]3C[C@@H]4C=C[C@]23O4)c1	none
COCCNCCCCOc1ccc(C)cc1[N+](=O)[O-]	BAZ2B inh 56.2µM, G9a block inconclusive, JMJD2A Tudor 2.82µM
CCN(CC)CCCNC(=O)c1csc(Nc2cccc3ccccc23)n1	BAZ2B inh inconclusive (no result: G9a block)
O=C1NC(=O)C(Cc2ccc(O)cc2)N1 (stereo unspecified)	none (no result: BAZ2B inh, G9a block)
CCCCc1c(C)nc2ccc(Br)cc2c1SCCC#N	G9a block 28µM (no result: CtBP-E1A inh, HP1b binding inh, Six1-Eya2 inh, JMJD2A Tudor)
Cc1ccc2nc(-c3ccccn3)c(Nc3ccc(F)cc3)n2c1	BAZ2B inh 5.62µM, JMJD2A Tudor inconclusive (no result: CtBP-E1A inh, Six1-Eya2 inh)
CCC(C)NC(=O)COC(=O)Cc1sc(N)nc1-c1ccc(C)cc1 (stereo unspecified)	none
O=C(O)c1ccc2nc(-c3ccco3)c(-c3ccco3)nc2c1	HP1b binding inh inconclusive, BAZ2B inh 10µM, Six1-Eya2 inh inconclusive, JMJD2A Tudor 25.1µM
CCCNC(=O)N1CCN(S(=O)(=O)c2ccc3c(ccn3C)c2)CC1	none (no result: CtBP-E1A inh, Six1-Eya2 inh)
COc1ccc(OC)c(C(=O)NC(CC(N)=O)c2ccc(NC(C)C)c([N+](=O)[O-])c2)c1 (stereo unspecified)	G9a block inconclusive
COc1cc(OC)cc(C(=O)N2CCN(C3CCN(Cc4ccccc4)CC3)CC2)c1	HP1b binding inh inconclusive, BAZ2B inh 14.1µM, G9a block 2.51µM, JMJD2A Tudor 1.12µM
COc1ccc(-c2noc(CSc3nc(N)cc(=O)[nH]3)n2)cc1OC	none (no result: CtBP-E1A inh, Six1-Eya2 inh)
Cc1ccc2[nH]c(-c3cccc(F)c3)cc(=O)c2c1	G9a block 0.28µM!
N[C@@H](Cc1ccccc1)C(=O)N1CCC(C(=O)N[C@@H](CCC(=O)O)C(=O)O)CC1	G9a block 79µM, JMJD2A Tudor 18µM (no result: CtBP-E1A inh)
CC1CC(=O)NN1C(=O)c1ccccc1 (stereo unspecified)	BAZ2B inh 79µM, G9a block 79µM, JMJD2A Tudor 28µM
COCCCn1c(N)c(-c2nc3ccccc3n2C)c2nc3ccccc3nc21	CtBP-E1A inh inconclusive, Six1-Eya2 inh inconclusive
C=CCNC(=O)N1CCCC(N2CCN(c3ccccc3OC)CC2)C1 (stereo unspecified)	none
CS(=O)(=O)N1CCc2ccc(NC(=O)C3CCCO3)cc2C1 (stereo unspecified)	G9a block 79.4µM
Clc1cncc(Cl)c1N/N=C/c1ccncc1	none
COC(=O)c1ccc2c(c1)NC(=O)c1ccccc1S2	G9a block inconclusive
COc1ccc(/C=N/NC(=O)Cn2nc([N+](=O)[O-])cc2C)c(OC)c1OC	none (no result: CtBP-E1A inh)
COc1ccccc1/C=C\C(=O)NCC(=O)N/N=C/c1ccc(O)cc1O	CtBP-E1A inh -74.0, Six1-Eya2 inh -80.0
